# From PubChem BioAssay
# D2 ag-1: HTS Assay for Allosteric Agonists of the Human D2 Dopamine Receptor: Primary Screen for Agonists | activation, % at 2 µM | HEK293 T-REx D2 cells, calcium flux agonist mode | D(2) dopamine receptor (Homo sapiens), P14416 | 0.53% of 340,000 active;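 active = activation over 3 SD above normal in the single-dose calcium agonist read, cut at about 30% in these data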
# Target sequence (P14416 whole entry, looked up): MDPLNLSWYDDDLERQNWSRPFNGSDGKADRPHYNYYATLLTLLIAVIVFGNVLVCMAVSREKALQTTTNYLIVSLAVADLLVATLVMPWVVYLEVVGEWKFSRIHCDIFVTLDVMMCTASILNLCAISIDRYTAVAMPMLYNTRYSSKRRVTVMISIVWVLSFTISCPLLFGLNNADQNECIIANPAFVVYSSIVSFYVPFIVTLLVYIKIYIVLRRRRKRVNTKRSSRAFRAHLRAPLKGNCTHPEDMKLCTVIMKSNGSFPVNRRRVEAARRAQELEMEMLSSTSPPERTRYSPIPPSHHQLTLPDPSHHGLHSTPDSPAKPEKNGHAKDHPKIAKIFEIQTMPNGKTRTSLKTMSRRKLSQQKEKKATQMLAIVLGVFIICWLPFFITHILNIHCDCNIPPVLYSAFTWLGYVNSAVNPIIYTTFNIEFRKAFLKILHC
#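 In this primary screen, compounds producing a positive calcium signal within 180 s of addition to tetracycline-induced, force-coupled HEK293 Trex D2 cells are flagged; cells are dye-loaded with a no-wash calcium kit beforehand.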
# D2 antagonist: HTS Assay for Allosteric Antagonists of the Human D2 Dopamine Receptor: Primary Screen for Antagonists; D(2) dopamine receptor (Homo sapiens), P14416; HEK293 TREx D2 cells, calcium flux, dopamine EC80; inhibition, % at 10 µM; 2% of 340,000 active; in the data active = inhibition above about 30%; inactive = below that, where a call was filed
#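 Overnight-induced (tetracycline, 30 C) HEK293 T-REx cells carrying force-coupled D2 receive a no-wash calcium dye, then compound, then EC80 dopamine at 180 s; signals are read kinetically throughout.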
# D2 PAM-1: Beta-Arrestin HTS for Positive Allosteric Modulators of the Human D2 Dopamine Receptor: Potentiators. DiscoveRx D2 beta-arrestin cells, luminescence, 90 min; 100% = 57 uM dopamine signal. D(2) dopamine receptor (Homo sapiens), P14416. potentiation, % (test concentration not listed). 0.23% of 360,000 active. AID 624464, 2012; in the data active = potentiation above about 50%; inconclusive = mostly about 30% to 49%
#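 PathHunter beta-arrestin assay in DiscoveRx D2 cells. Compounds were added with an EC20 of dopamine (50 nM final) for 90 min at 37 deg C. Luminescence was read 1 h after detection reagent, with 57 uM dopamine as the EC100 control.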
# D2 PAM-2: HTS Assay for Positive Allosteric Modulators of the Human D2 Dopamine Receptor: Primary Screen for Potentiators; D(2) dopamine receptor (Homo sapiens), P14416; 0.34% of 340,000 active; AID 485347, 2010; HEK293 T-REx D2, calcium flux, EC20 dopamine potentiation; potentiation, % at 10 µM;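 active = potentiation over 3 SD above the plate norm, cut at about 30% in these data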
#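 Potentiation of an EC20 dopamine calcium response measured kinetically over 180 s, after a preceding 180 s compound-only read flagging agonists. Cells: inducible Hek293 Trex D2 line, 4000/well, cultured overnight at 30 C before dye loading.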
# D2 ag-2: Beta-Arrestin HTS for Positive Allosteric Modulators of the Human D2 Dopamine Receptor: Agonists; DiscoveRx PathHunter D2 beta-arrestin, luminescence, 90 min; 100% = 57 uM dopamine signal; activation, % (no concentration beside the values); 0.084% of 360,000 active; AID 624465, 2012; in the data active = activation above about 40%; inconclusive = between about 15% and that limit
#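 DiscoveRx PathHunter D2 beta-arrestin cells (2,100/well) attached overnight, then compound-stimulated 90 min at 37 C in HBSS/10 mM HEPES/0.1% Tween-20 buffer; beta-galactosidase complementation read by luminescence after 1 h at ambient temperature. Dopamine 57 uM final (EC100) as control.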
# Numbers stand for hits; – = inactive; ? = inconclusive; · = not tested or not shown. This is a sample that favours compounds with a hit; in the whole collection about 2.4% have one here.
SMILES,D2 ag-1,D2 antagonist,D2 PAM-1,D2 PAM-2,D2 ag-2
CCOc1ccc2nc(NC(=O)Nc3ccccc3)sc2c1,–,32,–,–,–
CCOc1ccc(S(=O)(=O)N2CCN(c3cc(Cl)ccc3Cl)CC2)c2ccccc12,–,·,·,–,·
COc1ccc(F)c(CN2CCN(CCc3ccccc3)C(CCO)C2)c1 (configuration not stated),–,–,–,–,–
COc1cccc(CC2(CO)CCCN(Cc3ccc(CN4CCCCC4)s3)C2)c1 (configuration not stated),–,40,–,–,–
O=C(Cn1c(SCCOc2ccc(Cl)cc2)nc2ccccc21)N1CCCCC1,·,·,·,–,·
CC(C)(C)OC(=O)N1CCCC1C(=O)NC(Cc1ccccc1)C(=O)O (configuration not stated),–,31.8,–,–,–
Cc1cccc(OC(=O)c2nc(SCc3ccccc3F)ncc2Cl)c1,·,·,·,–,·
COc1ccc2[nH]c3c(c2c1)CCN1C(=O)N([C@@H](C)C(=O)NCc2ccccc2)C(=O)[C@]31C,36,–,–,–,–
S=C(Nc1ccccc1Cl)N1CCC(c2ccccc2)C1 (configuration not stated),–,–,–,–,–
CCOC(=O)c1c(NC(=O)COC(=O)CNC(=O)c2ccc(Cl)cc2Cl)sc(C(=O)N(C)C)c1C,–,–,–,32,–
CCOC(=O)Nc1ccc2c(c1)Nc1ccccc1S2,–,–,62.6,–,–
COc1cc(C(=O)O/N=C2\C=CC(=O)C=C2C)cc(OC)c1OC,–,49.8,–,–,–
CCC(=O)N1CCc2cc(S(=O)(=O)CCC(=O)Nc3ccc(OC)cc3)ccc21,–,–,–,–,–
Cc1csc(=O)n1CCC(=O)OCC(=O)Nc1ccc(S(N)(=O)=O)cc1,–,54,–,–,–
Cc1ccc(N2CCN(CCCCN3C(=O)C4CCCN4C3=O)CC2)cc1 (configuration not stated),·,·,–,–,–
CCN(CC)C(=O)Cn1ncc2c([nH]c3ccc(C)cc32)c1=O,·,·,·,–,·
Cc1ccn2c(=O)cc(COc3cccc(NC(=O)Nc4cccc(Cl)c4C)c3)nc2c1,–,·,·,–,·
Oc1ccccc1N1CCN(c2ncnc3scc(-c4ccc(F)cc4)c23)CC1,·,·,–,·,–
O=C(/C=C/c1ccccc1)NC1CC2CCCC(C1)N2Cc1ccccc1 (configuration not stated),–,88,·,–,·
O=C(OCc1ccco1)c1ccc2c(c1)N(Cc1cccc(F)c1)C(=O)c1ccccc1S2,–,·,·,–,·
CCCCn1c(NCCC)nc2c1c(=O)[nH]c(=O)n2C,–,–,–,40,–
Cc1ccc(S(=O)(=O)NC(=O)NN2CCCCCC2)cc1,–,34,–,–,–
O=c1[nH]c(-[n+]2ccccc2)c(/C=N/NC([S-])=Nc2ccccc2)s1,30,–,–,–,–
CC1=Nc2cc(C(=O)NCCc3ccc(Cl)cc3)ccc2Sc2c(C)ccc(C)c21,–,·,·,·,·
O=C(NCCc1ccccc1)C1CCN(S(=O)(=O)c2cccs2)CC1,–,–,–,–,–
CCCCNC(=S)Nc1ccc(Cl)cc1,–,–,–,–,–
CNCc1c(OCc2ccccc2F)ccc2ccccc12,–,78,–,–,–
CC(=O)c1c(C)[nH]c(C(=O)OCCCCN2C(=O)c3ccccc3C2=O)c1C,–,48,–,–,–
CC1CCc2c(sc3nnn(CC(=O)Nc4cccc(C(F)(F)F)c4)c(=O)c23)C1 (configuration not stated),–,·,·,–,·
